The full data set covers some 8,800 targets. This sample favours those with a hit. About 0.5% of all pairs of compound and target were hits. A number with no mark means an inactive call.
How the values were obtained:
Assay in all cases: log2 fold change, soluble protein after heating vs DMSO (PISA); higher = thermal stabilisation; K562 lysate, 10 uM; active = over 0.2 and 3.5 SD of the protein, either way, in both replicates (recomputed)
[1] = compound: C1=CC=C(C=C1)[C@H](COC2=CC3=C(C=C2)NC(=O)N3)NC(=O)C4=CC=CN(C4=O)CC5=CC(=C(C=C5)F)F
Outline: (§1)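 The values are log-two fold changes in thermal stability compared with solvent controls and come from duplicates. They were obtained by TMTpro 16plex LC-MS/MS, with channel sums equalised, on the supernatant after 21,000xg for 90 min. That supernatant came from crude K562 extract at 1 mg/mL protein treated with 10 μM compound for 30 min, heated for 3 min across 48°C-58°C, pooled and brought to 0.5% NP-40 at 4°C.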

[2] = compound: CC1=C(SC2=C1C(=N[C@H](C3=NN=C(N32)C)CC(=O)N)C4=CC=C(C=C4)Cl)C
Outline: as §1

[3] = compound: Cc1sc2c(c1C)C(c1ccc(Cl)cc1)=N[C@@H](CC(=O)OC(C)(C)C)c1nnc(C)n1-2
Outline: as §1

[4] = compound: c1ccc([C@@H]2C[C@H]2NC2CCNCC2)cc1
Outline: as §1

[5] = compound: CC1=C2C(=CC=C1)N=C(N(C2=O)C3=CC=CC=C3C)CN4C=NC5=C(N=CN=C54)N
Outline: as §1

UniProt Q6Q0C0, sequence (Q6Q0C0 whole entry, looked up): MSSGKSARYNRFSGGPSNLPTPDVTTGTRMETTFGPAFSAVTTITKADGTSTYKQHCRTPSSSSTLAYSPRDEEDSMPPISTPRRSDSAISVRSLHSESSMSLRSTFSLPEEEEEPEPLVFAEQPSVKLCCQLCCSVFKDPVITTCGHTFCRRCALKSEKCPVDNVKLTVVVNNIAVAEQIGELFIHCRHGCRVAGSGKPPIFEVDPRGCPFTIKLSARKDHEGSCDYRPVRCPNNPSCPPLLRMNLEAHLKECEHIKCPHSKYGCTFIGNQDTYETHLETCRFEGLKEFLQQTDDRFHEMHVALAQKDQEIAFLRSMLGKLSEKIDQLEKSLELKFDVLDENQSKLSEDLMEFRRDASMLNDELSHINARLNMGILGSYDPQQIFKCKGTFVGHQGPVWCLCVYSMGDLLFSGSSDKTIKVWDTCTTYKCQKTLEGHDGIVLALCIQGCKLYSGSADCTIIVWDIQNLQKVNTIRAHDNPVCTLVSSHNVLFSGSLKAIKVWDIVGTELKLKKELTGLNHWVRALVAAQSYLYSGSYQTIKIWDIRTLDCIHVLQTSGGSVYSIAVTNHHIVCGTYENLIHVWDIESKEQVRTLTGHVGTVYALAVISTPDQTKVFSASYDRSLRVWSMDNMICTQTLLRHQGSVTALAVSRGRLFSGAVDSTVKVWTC
UniProt P62328, sequence (P62328 whole entry, looked up): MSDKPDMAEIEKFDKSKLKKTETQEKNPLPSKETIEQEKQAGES
UniProt P21580, sequence (P21580 whole entry, looked up): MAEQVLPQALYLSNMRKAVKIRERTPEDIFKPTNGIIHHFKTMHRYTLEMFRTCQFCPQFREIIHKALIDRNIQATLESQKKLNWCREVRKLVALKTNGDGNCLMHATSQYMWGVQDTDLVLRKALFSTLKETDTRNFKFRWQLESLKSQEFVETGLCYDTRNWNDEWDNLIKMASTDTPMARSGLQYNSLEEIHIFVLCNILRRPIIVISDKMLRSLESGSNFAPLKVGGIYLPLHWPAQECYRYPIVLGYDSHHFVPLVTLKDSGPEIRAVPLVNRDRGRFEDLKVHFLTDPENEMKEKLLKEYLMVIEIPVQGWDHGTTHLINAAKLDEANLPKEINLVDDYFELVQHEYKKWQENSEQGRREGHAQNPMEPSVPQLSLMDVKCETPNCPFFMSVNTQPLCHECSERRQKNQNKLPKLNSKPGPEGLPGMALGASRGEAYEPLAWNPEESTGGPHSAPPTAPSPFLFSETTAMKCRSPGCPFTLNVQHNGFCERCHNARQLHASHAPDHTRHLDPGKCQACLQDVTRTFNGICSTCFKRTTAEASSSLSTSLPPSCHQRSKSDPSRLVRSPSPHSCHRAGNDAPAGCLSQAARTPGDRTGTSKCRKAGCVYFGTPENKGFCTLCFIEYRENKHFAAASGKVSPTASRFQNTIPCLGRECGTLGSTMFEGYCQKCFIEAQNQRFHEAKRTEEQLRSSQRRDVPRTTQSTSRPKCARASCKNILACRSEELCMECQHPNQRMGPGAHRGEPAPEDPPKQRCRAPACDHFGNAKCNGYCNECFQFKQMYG
UniProt Q9UKE5, sequence (Q9UKE5 whole entry, looked up): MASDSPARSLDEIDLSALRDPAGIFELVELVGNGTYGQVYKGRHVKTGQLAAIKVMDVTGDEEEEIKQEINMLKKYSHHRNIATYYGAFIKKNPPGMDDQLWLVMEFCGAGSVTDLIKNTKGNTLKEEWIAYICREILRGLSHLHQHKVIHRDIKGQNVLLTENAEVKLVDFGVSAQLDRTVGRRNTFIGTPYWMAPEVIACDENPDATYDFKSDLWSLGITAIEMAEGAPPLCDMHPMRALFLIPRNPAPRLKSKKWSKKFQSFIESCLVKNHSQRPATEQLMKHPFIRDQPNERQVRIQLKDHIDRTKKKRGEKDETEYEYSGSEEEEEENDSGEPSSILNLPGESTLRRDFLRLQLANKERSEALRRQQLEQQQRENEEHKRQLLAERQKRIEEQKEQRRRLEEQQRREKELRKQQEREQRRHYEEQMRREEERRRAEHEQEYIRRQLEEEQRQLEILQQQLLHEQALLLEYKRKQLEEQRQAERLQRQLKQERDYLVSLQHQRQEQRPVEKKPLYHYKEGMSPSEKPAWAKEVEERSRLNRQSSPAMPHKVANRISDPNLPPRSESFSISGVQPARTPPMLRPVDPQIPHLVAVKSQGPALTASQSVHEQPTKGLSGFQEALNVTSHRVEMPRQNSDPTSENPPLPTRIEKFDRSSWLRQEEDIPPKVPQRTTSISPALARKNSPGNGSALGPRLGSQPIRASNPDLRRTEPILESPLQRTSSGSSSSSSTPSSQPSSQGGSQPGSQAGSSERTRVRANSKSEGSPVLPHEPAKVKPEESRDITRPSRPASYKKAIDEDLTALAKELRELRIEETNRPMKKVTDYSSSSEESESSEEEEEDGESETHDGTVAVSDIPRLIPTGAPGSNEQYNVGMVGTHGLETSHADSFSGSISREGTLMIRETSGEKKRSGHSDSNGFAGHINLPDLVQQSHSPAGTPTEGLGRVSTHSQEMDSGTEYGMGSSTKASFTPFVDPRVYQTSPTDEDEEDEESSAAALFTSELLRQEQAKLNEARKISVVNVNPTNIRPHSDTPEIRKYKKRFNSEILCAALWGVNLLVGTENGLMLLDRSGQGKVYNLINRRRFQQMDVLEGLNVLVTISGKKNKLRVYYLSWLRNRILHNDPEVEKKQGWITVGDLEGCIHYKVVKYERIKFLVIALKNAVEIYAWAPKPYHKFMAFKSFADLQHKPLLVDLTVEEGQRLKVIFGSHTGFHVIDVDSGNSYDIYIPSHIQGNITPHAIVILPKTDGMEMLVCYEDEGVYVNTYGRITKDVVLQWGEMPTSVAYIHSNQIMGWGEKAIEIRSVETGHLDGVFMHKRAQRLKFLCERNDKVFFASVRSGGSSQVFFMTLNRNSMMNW
UniProt P06753, sequence (P06753 whole entry, looked up): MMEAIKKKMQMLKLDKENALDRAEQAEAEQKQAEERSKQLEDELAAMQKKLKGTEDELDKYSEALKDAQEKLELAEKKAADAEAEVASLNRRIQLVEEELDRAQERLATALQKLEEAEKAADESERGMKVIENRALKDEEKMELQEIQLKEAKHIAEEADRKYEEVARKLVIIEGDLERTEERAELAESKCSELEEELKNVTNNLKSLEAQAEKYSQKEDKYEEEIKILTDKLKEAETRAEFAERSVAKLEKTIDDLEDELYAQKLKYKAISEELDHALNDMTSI
UniProt P15884, sequence (P15884 whole entry, looked up): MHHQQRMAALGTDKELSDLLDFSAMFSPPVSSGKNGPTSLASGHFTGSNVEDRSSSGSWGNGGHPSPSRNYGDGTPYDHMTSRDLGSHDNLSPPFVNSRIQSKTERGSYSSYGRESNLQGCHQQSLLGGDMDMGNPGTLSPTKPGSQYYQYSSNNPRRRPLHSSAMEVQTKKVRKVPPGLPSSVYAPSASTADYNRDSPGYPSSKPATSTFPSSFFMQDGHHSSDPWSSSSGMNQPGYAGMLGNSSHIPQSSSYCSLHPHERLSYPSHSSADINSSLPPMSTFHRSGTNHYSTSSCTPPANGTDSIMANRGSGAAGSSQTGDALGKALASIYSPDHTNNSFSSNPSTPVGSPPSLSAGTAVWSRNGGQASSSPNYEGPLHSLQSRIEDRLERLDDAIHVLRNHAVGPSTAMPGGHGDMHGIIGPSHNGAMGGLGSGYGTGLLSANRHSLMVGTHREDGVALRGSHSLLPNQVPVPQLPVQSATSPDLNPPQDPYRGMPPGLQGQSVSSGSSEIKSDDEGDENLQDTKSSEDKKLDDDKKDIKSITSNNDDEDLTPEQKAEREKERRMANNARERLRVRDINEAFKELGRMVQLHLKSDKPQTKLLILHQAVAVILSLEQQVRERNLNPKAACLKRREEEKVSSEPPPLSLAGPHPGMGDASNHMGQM
UniProt P42680, sequence (P42680 whole entry, looked up): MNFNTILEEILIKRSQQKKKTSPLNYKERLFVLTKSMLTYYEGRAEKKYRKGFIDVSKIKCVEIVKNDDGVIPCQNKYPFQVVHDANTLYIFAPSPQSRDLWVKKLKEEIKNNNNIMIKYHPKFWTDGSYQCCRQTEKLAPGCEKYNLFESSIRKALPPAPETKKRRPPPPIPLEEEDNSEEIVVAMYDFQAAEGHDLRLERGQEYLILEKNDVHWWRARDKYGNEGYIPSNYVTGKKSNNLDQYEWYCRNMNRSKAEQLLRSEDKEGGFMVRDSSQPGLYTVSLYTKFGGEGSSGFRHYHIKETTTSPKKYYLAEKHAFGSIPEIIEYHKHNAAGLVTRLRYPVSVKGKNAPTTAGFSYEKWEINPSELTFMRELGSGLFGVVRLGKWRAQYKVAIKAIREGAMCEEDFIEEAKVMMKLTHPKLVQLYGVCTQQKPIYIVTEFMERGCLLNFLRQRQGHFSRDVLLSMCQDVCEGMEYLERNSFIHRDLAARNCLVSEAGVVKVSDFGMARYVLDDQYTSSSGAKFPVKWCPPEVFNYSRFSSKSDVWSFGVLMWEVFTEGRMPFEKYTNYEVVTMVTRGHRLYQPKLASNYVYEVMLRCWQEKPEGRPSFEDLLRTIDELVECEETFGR
UniProt P55851, sequence (P55851 whole entry, looked up): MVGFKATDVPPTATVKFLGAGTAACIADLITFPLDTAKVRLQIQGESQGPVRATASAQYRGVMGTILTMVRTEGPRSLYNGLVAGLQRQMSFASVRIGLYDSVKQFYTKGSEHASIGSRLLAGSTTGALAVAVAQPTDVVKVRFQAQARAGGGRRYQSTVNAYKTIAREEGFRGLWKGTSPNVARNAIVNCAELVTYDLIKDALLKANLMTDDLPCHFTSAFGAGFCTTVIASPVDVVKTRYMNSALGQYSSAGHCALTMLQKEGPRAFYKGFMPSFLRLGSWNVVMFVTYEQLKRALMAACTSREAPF

Target TNFAIP3 (UniProt P21580) has a log2 fold change [1] of 0.052, a log2 fold change [2] of 0.05 and a log2 fold change [3] of 0.033. It also gave a log2 fold change [4] of 0.06.

In the case of TMSB4X (UniProt P62328), the log2 fold change [1] is reported as -0.935 (active), the log2 fold change [2] is reported as 0.434 and the log2 fold change [4] is reported as 0.176.

With TRAF7 (UniProt Q6Q0C0) the log2 fold change [5] was 0.007, the log2 fold change [3] was -0.005 and the log2 fold change [4] was 0.238.

In the case of TJP1 (UniProt H0Y3R8), the log2 fold change [4] is reported as 0.031.

Target UCP2 (UniProt P55851) has a log2 fold change [5] of -0.003.

Work on TLE3 (UniProt H0YL70) yielded a log2 fold change [3] of -0.343.

In the case of TPM3 isoform 3 (UniProt P06753), the log2 fold change [5] is reported as -0.048, the log2 fold change [3] is reported as -0.041 and the log2 fold change [4] is reported as -0.266.

TMEM132A isoform 2 (UniProt Q24JP5) was tested, and the log2 fold change [4] was -0.066.

Target TFPI isoform 2 (UniProt P10646) has a log2 fold change [5] of 0.048.

TCF4 (UniProt P15884) showed a log2 fold change [3] of 0.047 and a log2 fold change [4] of 0.091.

In the case of TCF3 (UniProt X6REB3), the log2 fold change [5] is reported as -0.031 and the log2 fold change [4] is reported as -0.25.

In the case of TNIK isoform 5 (UniProt Q9UKE5), the log2 fold change [1] is reported as 0.008, the log2 fold change [2] is reported as -0.009 and the log2 fold change [3] is reported as -0.089. It also gave a log2 fold change [4] of -0.041.

TTLL12 (UniProt V9GY16) was tested, and the log2 fold change [1] was 0.022, the log2 fold change [2] was 0.606 and the log2 fold change [5] was 0.066. It also gave a log2 fold change [4] of -0.065.

For TMC1 (UniProt Q8TDI8), the log2 fold change [5] was 0.038.

In the case of TEC (UniProt P42680), the log2 fold change [5] is reported as 0.114.

U2AF1L5 (UniProt P0DN76) showed a log2 fold change [3] of 0.002 and a log2 fold change [4] of -0.499.
